Results reported in PubChem BioAssay (NCI).
This is part of a sample that, as a whole, favours compounds with a hit. Of some 83,000 tested, about 20% had one in any assay.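 Growth was measured after 48 h exposure to one concentration of compound in 96-well plates. Values under 10 count as active.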 Calls of active or inactive are those of the source.

What was measured:
Experiment in all cases: NCI-60 one-dose screen, 48 h (100 = growth as untreated, 0 = no growth, -100 = all killed)
Details in all cases: 10 µM unless noted
NCI-H23 lung = system: NCI-H23 lung
NCI-H226 lung = system: NCI-H226 lung
NCI-H322M lung = system: NCI-H322M lung
HOP-62 NSCLC = system: HOP-62 NSCLC
NCI-H460 lung = system: NCI-H460 lung
HOP-92 NSCLC = system: HOP-92 NSCLC
NCI-H522 lung = system: NCI-H522 lung
786-0 renal = system: 786-0 renal
COLO 205 colon = system: COLO 205 colon
A549/ATCC NSCLC = system: A549/ATCC NSCLC

Measured: growth

CCCCCCCCn1ccc2cc(NC(=O)Cn3cc(CN4CCCC4)nn3)ccc21
inactive: NCI-H23 lung 87.3% | NCI-H226 lung 95.5% | NCI-H322M lung 49.5% | HOP-62 NSCLC 74% | HOP-92 NSCLC 28% | NCI-H522 lung 52.3% | 786-0 renal 16.8%
active: NCI-H460 lung -64.5% | COLO 205 colon -81.4%

COc1ccc(-c2cc(-c3cc(OC)ccc3OC)nc(SCC(=O)c3ccccc3)c2C#N)cc1
inactive: NCI-H23 lung 92.7% | NCI-H226 lung 84.4% | NCI-H322M lung 103% | HOP-62 NSCLC 89.9% | NCI-H460 lung 102% | HOP-92 NSCLC 92.3% | NCI-H522 lung 79% | 786-0 renal 109% | COLO 205 colon 97.8%

COCCN(C(=O)c1ccc(F)cc1F)c1c(N)n(Cc2ccccc2)c(=O)[nH]c1=O
inactive: NCI-H23 lung 95.4% | NCI-H226 lung 94.7% | NCI-H322M lung 99.8% | HOP-62 NSCLC 103% | NCI-H460 lung 116% | HOP-92 NSCLC 59.3% | A549/ATCC NSCLC 101% | 786-0 renal 102% | COLO 205 colon 124%

COc1ccc2c(c1)[nH]c(=O)c1c3cccnc3cn21
inactive: NCI-H23 lung 36.6% | NCI-H226 lung 66.3% | NCI-H322M lung 85.8% | HOP-62 NSCLC 38.4% | HOP-92 NSCLC 73.5% | A549/ATCC NSCLC 13% | 786-0 renal 25.7%
active: NCI-H460 lung 1.71% | COLO 205 colon -45.4%

O=c1oc2ccccc2c(Cl)c1Cl
inactive: NCI-H23 lung 60.6% | NCI-H226 lung 70.8% | NCI-H322M lung 91.5% | HOP-62 NSCLC 83.3% | NCI-H460 lung 103% | HOP-92 NSCLC 97.4% | NCI-H522 lung 22.9% | 786-0 renal 47.3% | COLO 205 colon 11.8%

Cc1ccc(/C=C/c2c(C(=O)/C=C/c3ccc(Cl)cc3)c(C)nc3ccccc23)cc1
inactive: NCI-H322M lung 51.7%
active: NCI-H23 lung 2.79% | NCI-H226 lung -30.4% | HOP-62 NSCLC 3.89% | NCI-H460 lung -73.9% | HOP-92 NSCLC 0.669% | NCI-H522 lung 5.16% | 786-0 renal -17.5% | COLO 205 colon 6.99%

Cc1cccc(-c2nc(N(C)c3ccc4ncsc4c3)c3ccccc3n2)n1
inactive: NCI-H23 lung 78.2% | NCI-H226 lung 84% | NCI-H322M lung 100% | HOP-62 NSCLC 69.7% | NCI-H460 lung 70.7% | HOP-92 NSCLC 91.8% | A549/ATCC NSCLC 48.5% | 786-0 renal 94% | COLO 205 colon 57.3%

C=C1C(=O)O[C@H]2[C@H]1CC/C(COC(=O)C(=O)c1c[nH]c3ccccc13)=C\CC[C@@]1(C)O[C@@H]21
inactive: NCI-H322M lung 24.6%
active: NCI-H23 lung -42.8% | NCI-H226 lung -61.6% | HOP-62 NSCLC 2.66% | NCI-H460 lung 6.72% | HOP-92 NSCLC -74.3% | A549/ATCC NSCLC 9.03% | 786-0 renal -75.8% | COLO 205 colon -62.2%

COC(=O)[C@]12CC[C@@H](C)[C@H](C)[C@@H]1C1=CC[C@@H]3[C@@]4(C)C(C=O)=C[C@@](C)(COS(C)(=O)=O)C4[C@H](O)C[C@@]3(C)[C@]1(C)CC2 (stereo partly specified)
active: NCI-H23 lung -50.1% | NCI-H226 lung -67.2% | NCI-H322M lung -1.44% | HOP-62 NSCLC -63.6% | NCI-H460 lung -58.2% | HOP-92 NSCLC -74.3% | A549/ATCC NSCLC -67.1% | 786-0 renal -91.5% | COLO 205 colon -70.8%

COc1ccc(S(=O)(=O)NCCNc2nccc(-c3c(-c4cccc(F)c4)nc4sccn34)n2)cc1
inactive: NCI-H23 lung 56.3% | NCI-H226 lung 28.1% | NCI-H322M lung 63% | HOP-62 NSCLC 73.4% | NCI-H460 lung 29% | HOP-92 NSCLC 71.8% | A549/ATCC NSCLC 22.5% | 786-0 renal 43.1% | COLO 205 colon 21.7%

COC(=O)[C@]12CC[C@@H](C)[C@H](C)[C@@H]1C1=CC[C@@H]3[C@@]4(C)C(C=O)=C[C@@](C)(COC(C)=O)[C@@H]4[C@H](O)C[C@@]3(C)[C@]1(C)CC2
active: NCI-H23 lung -12.8% | NCI-H226 lung -25.2% | HOP-62 NSCLC 8.74% | NCI-H460 lung -64.6% | HOP-92 NSCLC -6.92% | A549/ATCC NSCLC 1.47% | 786-0 renal -36.2% | COLO 205 colon -40.4%
inactive: NCI-H322M lung 28.3%

COc1cccc(-c2nn(-c3ccccc3)cc2-c2ccnc(NCCNC(=O)Nc3ccccc3)c2)c1
inactive: NCI-H23 lung 62.5% | NCI-H226 lung 63.9% | NCI-H322M lung 89.8% | HOP-62 NSCLC 58.7% | NCI-H460 lung 53.8% | HOP-92 NSCLC 33% | A549/ATCC NSCLC 30.4% | 786-0 renal 43.2% | COLO 205 colon 50.4%

COc1ccc(C2=Nc3c(N)ncnc3NC(c3ccc4c(c3)OCO4)C2)cc1 (stereo unspecified)
inactive: NCI-H23 lung 69.7% | NCI-H226 lung 85.5% | NCI-H322M lung 99.4% | HOP-62 NSCLC 68.1% | NCI-H460 lung 102% | HOP-92 NSCLC 45.4% | A549/ATCC NSCLC 89.3% | 786-0 renal 55.6% | COLO 205 colon 102%

CCN1C(=O)N(CC)C2Nn3c(s/c(=C4\C(=O)N(C)c5ccccc54)c3=O)=NC21 (stereo unspecified)
inactive: NCI-H23 lung 44.3% | NCI-H226 lung 78.9% | NCI-H322M lung 75% | HOP-62 NSCLC 58.4% | NCI-H460 lung 22.6% | HOP-92 NSCLC 75.5% | 786-0 renal 27.8%
active: NCI-H522 lung 0.903% | COLO 205 colon 8.23%
